Our source for the outcome and AC50 values is PubChem BioAssay (EPA / NIEHS).

The target in assay [1] is rat Glutamate Metabotropic Receptor 5 (MGluR5), Grm5 (gene 24418) (UniProt P31424). Briefly: NVS_GPCR_rmMGluR5: NovaScreen (NVS) G Protein-Coupled Receptor Assay for rat Glutamate Metabotropic Receptor 5 (MGluR5) (AID 2283307). Put shortly: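 Rat whole-brain membrane preparation; filter-based radioligand binding read by scintillation counting, 1.5 h after dosing. Single-point screen at 25 uM in duplicate; hits over threshold (e.g. 30% inhibition) retested in concentration-response up to 50 uM; loss of signal vs DMSO.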

Assay [2] deals with rat Opioid Receptor, Non-selective Sodium (Na+) Binding, Oprm1 (gene 25601) (UniProt P33535). Description: NVS_GPCR_rOpiate_NonSelectiveNa: NovaScreen (NVS) G Protein-Coupled Receptor Assay for rat Opioid Receptor, Non-selective Sodium (Na+) Binding (AID 2283311). The method, boiled down:
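Rat forebrain membranes, radioligand displacement with filter scintillation counting, 1.5 h incubation. Screened in duplicate at 25 µM; hits then run in concentration-response up to 50 µM; loss of binding fitted versus DMSO.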

The target in assay [3] is rat Neonicotinoid receptor (NNR), Chrna7 (gene 25302) (UniProt Q05941). Briefly: NVS_LGIC_rNNR_BungSens: NovaScreen (NVS) Ligand-Gated Ion Channel Assay for rat Neonicotinoid receptor (NNR) (AID 2283315). The method, boiled down:
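Radioligand displacement binding on rat cortical membranes, 2.5 h incubation, filtration and scintillation counting. Loss of specific binding fitted relative to DMSO.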

For assay [4], the target named is rat Opioid Receptor, Non-selective Binding, Oprm1 (gene 25601) (UniProt P33535). Description: NVS_GPCR_rOpiate_NonSelective: NovaScreen (NVS) G Protein-Coupled Receptor Assay for rat Opioid Receptor, Non-selective Binding (AID 2283318). Put shortly:
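Rat forebrain membranes, cell-free radioligand binding with filter-based scintillation counting, read 1.5 h after dosing. Primary screen in duplicate at 25 uM; actives retested in concentration series. Loss of signal versus DMSO baseline scored.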

The target in assay [5] is rat Neurokinin-1 Receptor (NK1), Tacr1 (gene 24807) (UniProt P14600). Briefly: NVS_GPCR_rNK1: NovaScreen (NVS) G Protein-Coupled Receptor Assay for rat Neurokinin-1 Receptor (NK1) (AID 2283309). The method, boiled down: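 Rat submaxillary gland membranes; radioligand displacement read by filter-based scintillation counting after 1 h. Primary screen in duplicate at 25 uM; actives retested in concentration series; loss of binding fitted versus DMSO.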

In assay [6] the target is rat Neurokinin-3 Receptor (NK3), Tacr3 (gene 24808) (UniProt P16177). Description: NVS_GPCR_rNK3: NovaScreen (NVS) G Protein-Coupled Receptor Assay for rat Neurokinin-3 Receptor (NK3) (AID 2283310). The method, boiled down: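 Rat cortical membranes; radioligand binding with filtration and scintillation counting, 2 h after dosing. Primary screen in duplicate at 25 uM, then concentration-response up to 50 uM; loss of binding signal relative to DMSO.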

Assay [7] concerns the target rat Somatostatin Receptor (SST), Sstr1 (gene 25033) (UniProt P28646). Briefly: NVS_GPCR_rSST: NovaScreen (NVS) G Protein-Coupled Receptor Assay for rat Somatostatin Receptor (SST) (AID 2283314). The method, boiled down: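 Rat forebrain membranes; radioligand displacement read by filter-based scintillation counting 1 h after dosing. Primary screen in duplicate at 25 uM. Actives (e.g., 30% inhibition) were rerun as concentration-response to 50 uM max and fitted against DMSO.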

The next assay has as its system NCBI gene 24521. Briefly: NVS_IC_rKATPCh: NovaScreen (NVS) Ion Channel Assay for rat Potassium Channel, ATP-Sensitive (KATPCh) (AID 2283319). As to the method: NVS_IC_rKATPCh is a biochemical, single-readout assay that uses extracted gene-proteins from Rat cortical membranes in a tissue-based cell-free assay. Measurements were taken 2 hours after chemical dosing in a 48-well plate.NVS_IC_rKATPCh is one of one assay component(s) measured or calculated from the NVS_IC_rKATPCh assay. It is designed to make measurements of radioligand binding, a form of binding reporter, as detected with scintillation counting signals by Filter-based radiodetection technology.Data from the assay component NVS_IC_rKATPCh was analyzed into 1 assay endpoint. This assay endpoint, NVS_IC_rKATPCh, was analyzed in the positive analysis fitting direction relative to DMSO as the negative control and baseline of activity. Using a type of binding reporter, loss-of-signal activity can be used to understand changes in the binding as they relate to the gene Kcnj1. Furthermore, this assay endpoint can be referred to as a primary readout, because the performed assay has only produced 1 assay endpoint. To generalize the intended target to other relatable targets, this assay endpoint is annotated to the ion channel intended target family, where the subfamily is potassium channel. […]

A short description of assay [8]: NVS_IC_rCaDHPRCh_L: NovaScreen (NVS) Ion Channel Assay for rat Calcium Channel, Type L, Dihydropyridine Site (CaDHPRCh_L) (AID 2283320). The procedure: NVS_IC_rCaDHPRCh_L is a biochemical, single-readout assay that uses extracted gene-proteins from Rat cortical membranes in a tissue-based cell-free assay. Measurements were taken 1 hour after chemical dosing in a 48-well plate.NVS_IC_rCaDHPRCh_L is one of one assay component(s) measured or calculated from the NVS_IC_rCaDHPRCh_L assay. It is designed to make measurements of radioligand binding, a form of binding reporter, as detected with scintillation counting signals by Filter-based radiodetection technology.Data from the assay component NVS_IC_rCaDHPRCh_L was analyzed into 1 assay endpoint. This assay endpoint, NVS_IC_rCaDHPRCh_L, was analyzed in the positive analysis fitting direction relative to DMSO as the negative control and baseline of activity. Using a type of binding reporter, loss-of-signal activity can be used to understand changes in the binding as they relate to the gene Cacna1a. Furthermore, this assay endpoint can be referred to as a primary readout, because the performed assay has only produced 1 assay endpoint. To generalize the intended target to other relatable targets, this assay endpoint is annotated to the ion channel intended target family, where the subfamily is calcium channel.
Binding assays used specific radioligands (tritiated, iodinated) with non-radioactive competitive displacement ligands in agonist or antagonist protocols (as indicated) and various reference compounds and inhibitors to titrate specific binding to receptors and transporters. Most enzyme assays (CYPs, kinases, phosphatases, proteases, HDACs) used recombinant protein and specific substrates (fluorescence mostly, some colorimetric and radioactive) and inhibitors, followed by a biochemical separation of substrate and product. All assays for the biochemical HTS were initially run in duplicate at a single concentration (10 uM for CYP450 assays and 25 uM for all others). Assay-chemical combinations meeting a pre-defined threshold (e.g., 30% inhibition and other criteria defined below) were then run in singleton concentration-response format with maximum concentration of 20 uM for CYPs and 50 uM for all others. Each assay was run with positive and negative controls, and concurrent controls on every plate. The follow-up (secondary) screen tested active chemical-pairs in concentration series, as well as a few additional assays not tested in the primary screen, some selected negative inactives, and several cases re-run in the concentration series for confirmatory purposes.

For assay [9], the target named is rat Vasopressin 1 Receptor (V1), Avpr1a (gene 25107) (UniProt P30560). Briefly: NVS_GPCR_rV1: NovaScreen (NVS) G Protein-Coupled Receptor Assay for rat Vasopressin 1 Receptor (V1) (AID 2283316). The method, boiled down:
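Radioligand binding on rat liver membranes, 1.5 h incubation, filter-based scintillation counting. Single 25 uM screen in duplicate; chemicals meeting threshold (e.g. 30% inhibition) run in concentration-response up to 50 uM.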

Molecules are shown by their SMILES. Results filed as inconclusive are left out. Calls of active or inactive are those of the source. How the source made its calls: active means hit-call score of the fitted dose curve at least 0.9, where 1 is the maximum; inconclusive means response in the unintended direction; inactive means score below 0.9.

rat Glutamate Metabotropic Receptor 5 (MGluR5), Grm5 (gene 24418), sequence (P31424 whole entry, looked up): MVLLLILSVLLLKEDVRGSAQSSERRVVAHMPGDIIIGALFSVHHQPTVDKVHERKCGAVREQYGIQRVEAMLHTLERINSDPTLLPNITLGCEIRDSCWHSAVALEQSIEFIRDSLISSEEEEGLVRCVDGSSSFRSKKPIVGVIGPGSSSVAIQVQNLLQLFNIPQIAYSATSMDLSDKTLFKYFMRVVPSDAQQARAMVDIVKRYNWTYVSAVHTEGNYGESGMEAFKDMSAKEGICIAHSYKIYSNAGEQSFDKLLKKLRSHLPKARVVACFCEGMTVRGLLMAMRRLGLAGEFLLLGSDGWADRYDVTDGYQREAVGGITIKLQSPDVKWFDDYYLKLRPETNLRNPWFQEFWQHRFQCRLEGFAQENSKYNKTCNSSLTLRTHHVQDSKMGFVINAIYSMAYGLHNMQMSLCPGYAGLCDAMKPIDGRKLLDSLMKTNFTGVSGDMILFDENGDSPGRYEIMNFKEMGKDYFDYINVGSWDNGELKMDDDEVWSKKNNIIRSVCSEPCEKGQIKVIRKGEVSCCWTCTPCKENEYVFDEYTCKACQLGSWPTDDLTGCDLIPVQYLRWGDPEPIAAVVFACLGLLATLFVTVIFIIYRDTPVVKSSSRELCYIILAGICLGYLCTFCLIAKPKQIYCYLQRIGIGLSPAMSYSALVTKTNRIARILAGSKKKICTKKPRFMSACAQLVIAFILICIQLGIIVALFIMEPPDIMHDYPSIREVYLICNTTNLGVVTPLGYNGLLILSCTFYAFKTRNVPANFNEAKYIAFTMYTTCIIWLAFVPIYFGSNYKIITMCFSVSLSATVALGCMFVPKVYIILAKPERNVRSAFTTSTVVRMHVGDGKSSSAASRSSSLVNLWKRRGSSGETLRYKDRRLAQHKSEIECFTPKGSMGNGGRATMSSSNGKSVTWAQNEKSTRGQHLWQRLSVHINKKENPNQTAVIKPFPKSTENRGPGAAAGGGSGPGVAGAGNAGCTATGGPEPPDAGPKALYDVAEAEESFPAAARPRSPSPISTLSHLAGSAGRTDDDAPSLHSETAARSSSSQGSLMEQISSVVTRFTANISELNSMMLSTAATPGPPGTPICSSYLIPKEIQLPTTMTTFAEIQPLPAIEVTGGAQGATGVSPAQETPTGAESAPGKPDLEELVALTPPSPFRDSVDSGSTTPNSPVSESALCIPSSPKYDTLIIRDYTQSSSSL
rat Neonicotinoid receptor (NNR), Chrna7 (gene 25302), sequence (Q05941 whole entry, looked up): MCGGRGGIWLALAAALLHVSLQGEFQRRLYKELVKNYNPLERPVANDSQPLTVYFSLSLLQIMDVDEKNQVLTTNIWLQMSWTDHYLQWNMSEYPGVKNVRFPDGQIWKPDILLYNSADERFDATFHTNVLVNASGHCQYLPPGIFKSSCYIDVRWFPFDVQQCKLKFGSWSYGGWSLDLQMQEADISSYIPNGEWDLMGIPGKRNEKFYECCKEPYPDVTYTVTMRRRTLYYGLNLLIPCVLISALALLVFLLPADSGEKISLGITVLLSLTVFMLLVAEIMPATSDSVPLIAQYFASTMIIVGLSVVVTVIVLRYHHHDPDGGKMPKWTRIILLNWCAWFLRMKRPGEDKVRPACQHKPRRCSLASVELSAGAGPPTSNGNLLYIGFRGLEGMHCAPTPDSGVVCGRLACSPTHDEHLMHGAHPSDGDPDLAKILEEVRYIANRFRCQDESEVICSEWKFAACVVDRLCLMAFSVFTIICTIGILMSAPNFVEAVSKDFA
rat Somatostatin Receptor (SST), Sstr1 (gene 25033), sequence (P28646 whole entry, looked up): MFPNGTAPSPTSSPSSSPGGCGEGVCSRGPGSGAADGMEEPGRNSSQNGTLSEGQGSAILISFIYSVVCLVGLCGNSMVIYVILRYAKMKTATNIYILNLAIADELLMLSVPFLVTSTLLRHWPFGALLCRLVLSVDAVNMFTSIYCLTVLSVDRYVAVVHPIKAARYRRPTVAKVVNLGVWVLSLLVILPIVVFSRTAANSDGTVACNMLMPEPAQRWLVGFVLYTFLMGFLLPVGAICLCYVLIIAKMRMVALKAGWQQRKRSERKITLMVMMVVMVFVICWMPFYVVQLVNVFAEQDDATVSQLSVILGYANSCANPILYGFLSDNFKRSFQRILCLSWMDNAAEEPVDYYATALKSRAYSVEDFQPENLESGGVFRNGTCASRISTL
rat Neurokinin-1 Receptor (NK1), Tacr1 (gene 24807), sequence (P14600 whole entry, looked up): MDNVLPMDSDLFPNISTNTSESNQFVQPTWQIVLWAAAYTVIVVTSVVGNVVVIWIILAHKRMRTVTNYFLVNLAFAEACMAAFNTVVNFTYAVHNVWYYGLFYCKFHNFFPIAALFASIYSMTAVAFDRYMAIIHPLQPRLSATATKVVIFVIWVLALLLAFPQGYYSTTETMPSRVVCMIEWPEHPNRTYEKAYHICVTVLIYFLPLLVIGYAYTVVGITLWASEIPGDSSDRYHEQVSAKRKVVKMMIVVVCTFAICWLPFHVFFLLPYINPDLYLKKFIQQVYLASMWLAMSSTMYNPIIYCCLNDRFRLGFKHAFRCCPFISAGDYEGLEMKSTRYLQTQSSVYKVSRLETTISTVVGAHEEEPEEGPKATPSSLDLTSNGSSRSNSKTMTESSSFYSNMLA
rat Neurokinin-3 Receptor (NK3), Tacr3 (gene 24808), sequence (P16177 whole entry, looked up): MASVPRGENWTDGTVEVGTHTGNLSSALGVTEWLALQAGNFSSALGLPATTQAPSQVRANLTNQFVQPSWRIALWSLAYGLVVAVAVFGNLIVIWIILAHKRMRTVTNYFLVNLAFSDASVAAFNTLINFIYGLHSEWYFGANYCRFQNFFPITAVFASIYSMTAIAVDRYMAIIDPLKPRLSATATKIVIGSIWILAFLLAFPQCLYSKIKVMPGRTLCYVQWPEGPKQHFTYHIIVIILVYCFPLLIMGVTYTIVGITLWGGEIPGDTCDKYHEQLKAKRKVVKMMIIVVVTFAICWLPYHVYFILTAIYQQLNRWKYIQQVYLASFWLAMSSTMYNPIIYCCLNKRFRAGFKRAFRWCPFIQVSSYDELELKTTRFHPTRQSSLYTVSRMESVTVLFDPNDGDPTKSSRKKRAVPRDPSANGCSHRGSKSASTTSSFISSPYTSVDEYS
rat Opioid Receptor, Non-selective Sodium (Na+) Binding, Oprm1 (gene 25601), sequence (P33535 whole entry, looked up): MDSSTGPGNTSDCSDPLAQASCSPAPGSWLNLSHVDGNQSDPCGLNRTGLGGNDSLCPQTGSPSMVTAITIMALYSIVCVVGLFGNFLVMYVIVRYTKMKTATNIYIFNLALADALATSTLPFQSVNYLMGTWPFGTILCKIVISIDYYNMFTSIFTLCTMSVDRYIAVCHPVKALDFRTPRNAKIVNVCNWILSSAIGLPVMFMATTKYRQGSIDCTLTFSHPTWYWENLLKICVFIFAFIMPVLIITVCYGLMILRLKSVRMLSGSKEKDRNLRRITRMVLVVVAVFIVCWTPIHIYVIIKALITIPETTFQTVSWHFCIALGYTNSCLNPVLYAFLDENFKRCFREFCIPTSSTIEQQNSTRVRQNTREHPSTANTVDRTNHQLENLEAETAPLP
rat Opioid Receptor, Non-selective Binding, Oprm1 (gene 25601), sequence (P33535 whole entry, looked up): as above
rat Vasopressin 1 Receptor (V1), Avpr1a (gene 25107), sequence (P30560 whole entry, looked up): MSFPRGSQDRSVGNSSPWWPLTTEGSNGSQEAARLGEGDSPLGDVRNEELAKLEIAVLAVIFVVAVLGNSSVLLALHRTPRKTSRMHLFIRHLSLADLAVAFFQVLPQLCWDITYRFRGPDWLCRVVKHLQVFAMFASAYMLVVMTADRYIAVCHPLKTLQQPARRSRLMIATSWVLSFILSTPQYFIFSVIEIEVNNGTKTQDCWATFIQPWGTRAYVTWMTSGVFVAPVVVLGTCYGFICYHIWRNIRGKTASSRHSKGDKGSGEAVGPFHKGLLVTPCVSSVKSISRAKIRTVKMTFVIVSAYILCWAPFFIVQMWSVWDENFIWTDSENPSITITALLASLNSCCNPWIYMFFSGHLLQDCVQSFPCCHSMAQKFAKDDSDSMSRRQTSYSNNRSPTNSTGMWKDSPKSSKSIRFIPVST

On to `OC1CCCCC1`, for which the compound was classed as inactive in assay [1].

`CCN(CC)CCNc1ccc(CNC=O)c2sc3ccc(OC)cc3c(=O)c12`: the compound was called inactive in assay [2] and in assay [4]. Also, the AC50 (usually the concentration at which the activity in the assay is half-maximal) in assay [3] was 29.3 µM (active).

`O=c1c(-c2ccc(O)cc2)coc2cc(O)ccc12`: the call in assay [5], in assay [3] and in assay [4] was inactive.

Take `CC(=O)NC1(c2cccc(F)c2)CCN(CC[C@@]2(c3ccc(Cl)c(Cl)c3)CN(c3ccccc3)C(=O)CO2)CC1`: the AC50 was 14.5 µM (active) in assay [5]; 0.713 µM (active) in assay [6]; 10.5 µM (active) in assay [2]; 9.18 µM (active) in assay [7]; 7.82 µM (active) in assay [4]; 4.88 µM (active) with NCBI gene 24521. Besides, the AC50 in [8] was 2.24 µM (active).

For `CCC(C)(C)C1CCC(O)CC1` (stereo not drawn), in assay [3], the compound was classed as inactive.

For `CC#C[C@]1(O)CC[C@H]2[C@@H]3CCC4=CC(=O)CCC4=C3[C@@H](c3ccc(N(C)C)cc3)C[C@@]21C`, the outcome in assay [1], in assay [5], in assay [6], in [3] and in assay [9] was inactive. The AC50 in assay [2] was 2.59 µM (active); in assay [4], 0.404 µM (active).

`CCC(=C(c1ccc(O)cc1)c1ccc(OCCN(C)C)cc1)c1ccccc1`: the result in assay [5] was inactive.

For the compound `NC(=O)N(O)[C@@H]1C=C[C@H](Oc2cccc(Oc3ccc(F)cc3)c2)C1`, the outcome in assay [5], in [7] and in assay [4] was inactive.

For `c1ccc2c(c1)Cc1ccccc1-2`, in [4], the result was inactive.

Turning to `CC[C@H](C)[C@@H](C(=O)O)n1sc2ccccc2c1=O`, the AC50 in [2] was 3.52 µM (active).

For the compound `Cc1oc(-c2ccccc2)nc1CCOc1ccc(C[C@H](Nc2ccccc2C(=O)c2ccccc2)C(=O)O)cc1`, the result in [6] and in [4] was inactive. The AC50 in assay [8] is 25 µM (active).

With `CC(=O)CC(C)(C)O`, the compound was called inactive in assay [4].

Consider `O=C(O)c1ccccc1C(c1ccc(O)cc1)c1ccc(O)cc1`, for which the compound was called inactive in assay [5].

In the case of `ClC1=C(Cl)C(Cl)(Cl)C(Cl)=C1Cl`, the compound was called inactive in assay [4] and in assay [8].

Turning to `CCCCCCCC(=O)O`, the result in [2] and in assay [4] was inactive.

In the case of `CC(C)(C)c1ccc(O)c(C(C)(C)C)c1`, the AC50 in assay [7] is 10.7 µM (active).

In the case of `O=C(OCCOCCOC(=O)c1ccccc1)c1ccccc1`, in [5], the call was inactive.

For `CC(C)CCCCCCOC(=O)CCCCC(=O)OCCCCCCC(C)C`, the compound was called inactive in assay [1] and in assay [5].

As for `COCC(C)OCC(C)O` (stereo not drawn), the compound was classed as inactive in assay [4].

With `CCCOc1sc(C(=O)N2CCC(c3cc(CN)ccc3F)CC2)c(C)c1Br`, the AC50 was 23.2 µM (active) in assay [5], 23.2 µM (active) in assay [9], 11 µM (active) in assay [4] and 14.7 µM (active) in assay [8].

With `O=C(O)Cc1cc(I)c(Oc2cc(I)c(O)c(I)c2)c(I)c1`, the result in assay [5], in [2] and in assay [4] was inactive.

In the case of `CC[C@H](c1ccc(O)cc1)[C@@H](CC)c1ccc(O)cc1`, the compound was called inactive in assay [6] and in [3]. The AC50 in [2] was 1.77 µM (active); in assay [4], 5.14 µM (active).
